Test results from PubChem BioAssay AID1159580 (chemical genetic matrix, 2015).
Where “and” joins values, the source holds several entries; their conditions need not be identical. Identical values can stand only once. About 2,000 (36%) of roughly 5,500 compounds were called active. Another 18% or so got no clear call; they are omitted. Cut-off read from the data, not from the text of the source: active = normalized growth mostly below about 0.91 (no sharp cut-off); inconclusive = no clear call, values can overlap the other calls; inactive = mostly above about 0.92. The list shows a part of the results.

Experiment: chemical genetic growth profiling, strain panel (AID 1159580);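 note: tested at 20 µM; growth read once vehicle control cultures reached saturation at 30 °C; 1 = growth at the plate median or of vehicle wells; lower values mean less growth of the strain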
Details: S. cerevisiae deletion strains, growth OD

Measured: normalized growth

C1CCc2nnnn2CC1
inactive: locus YAL013W, strain DEP1, hits give low values 1.01 | locus YAL021C, strain ccr4, hits give low values 1.01 | locus YAL026C, strain drs2, hits give low values 1.01 | locus YAL030W, strain snc1, hits give low values 1 | locus YAL040C, strain CLN3, hits give low values 0.98 | locus YBL061C, strain skt5, hits give low values 1.01 | locus YBR009C, strain hhf1, hits give low values 1.01 | locus YBR021W, strain FUR4, hits give low values 1.01 | locus YBR023C, strain chs3, hits give low values 1.01 | locus YBR171W, strain sec66, hits give low values 1.01 | locus YBR229C, strain ROT2, hits give low values 1.01 | locus YBR231C, strain swc5, hits give low values 1 | locus YBR279W, strain paf1, hits give low values 1.01 | locus YCL011C, strain gbp2, hits give low values 1 | locus YCL016C, strain dcc1, hits give low values 1 | locus YCL029C, strain bik1, hits give low values 1.03 | locus YCL061C, strain MRC1 (second series), hits give low values 1 | locus YCL061C, strain MRC1, hits give low values 0.998 | locus YCL069W, strain vba3, hits give low values 1 | locus YCR088W, strain abp1, hits give low values 1.02 | locus YDL005C, strain med2, hits give low values 0.999 | locus YDL035C, strain GPR1, hits give low values 1.01 | locus YDL040C, strain nat1, hits give low values 1 | locus YDL074C, strain BRE1, hits give low values 1.03 | locus YDL101C, strain DUN1, hits give low values 1.03 | locus YDL134C, strain PPH21, hits give low values 1.01 | locus YDL185W, strain tfp1, hits give low values 1.01 | locus YDL192W, strain arf1, hits give low values 1.01 | locus YDR001C, strain nth1, hits give low values 1.01 | locus YDR069C, strain doa4, hits give low values 1.01 | locus YDR101C, strain arx1, hits give low values 1.01 | locus YDR137W, strain rgp1, hits give low values 1.02 | locus YDR150W, strain NUM1, hits give low values 1.01 and 1 | locus YDR159W, strain sac3, hits give low values 1 | locus YDR162C, strain NBP2, hits give low values 0.994 | locus YDR195W, strain ref2 0.985 | locus YDR297W, strain sur2, hits give low values 1.02 | locus YDR318W, strain mcm21, hits give low values 1.02 | locus YDR334W, strain swr1, hits give low values 1.01 | locus YDR335W, strain msn5, hits give low values 1.01 | locus YDR363W, strain ESC2, hits give low values 1.01 | locus YDR388W, hits give low values 1 | locus YDR392W, strain spt3, hits give low values 1.03 | locus YDR502C, strain sam2, hits give low values 1 | locus YEL003W, strain gim4, hits give low values 1.01 | locus YEL037C, strain rad23, hits give low values 1 | locus YEL061C, strain CIN8 (second series), hits give low values 1.01 | locus YEL061C, strain CIN8, hits give low values 1.01 | locus YER002W, strain NOP16, hits give low values 1.01 | locus YER015W, strain faa2, hits give low values 1 | locus YER016W, strain bim1, hits give low values 1.01 | locus YER110C, hits give low values 1.02 | locus YER111C, strain swi4, hits give low values 1 | locus YER155C, strain BEM2 (second series), hits give low values 1.02 | locus YER155C, strain BEM2, hits give low values 1 | locus YER167W, strain BCK2, hits give low values 1 | locus YFR010W, strain ubp6, hits give low values 1.01 | locus YGL078C, strain dbp3, hits give low values 1 | locus YGL086W, strain mad1, hits give low values 0.99 | locus YGL173C, strain kem1, hits give low values 1.02 | locus YGL227W, strain vid30, hits give low values 1 | locus YGL240W, strain doc1, hits give low values 1.01 | locus YGL248W, strain PDE1, hits give low values 1.01 | locus YGL253W, strain hxk2, hits give low values 1 | locus YGR078C, strain PAC10, hits give low values 1 and 1.03 | locus YGR135W, strain pre9, hits give low values 1.03 | locus YGR229C, strain SMI1, hits give low values 0.969 and 1.01 | locus YGR252W, strain gcn5, hits give low values 0.941 | locus YHR013C, strain ard1, hits give low values 1.02 | locus YHR027C, strain rpn1, hits give low values 1.01 | locus YHR030C, strain SLT2, hits give low values 1.01 and 0.966 | locus YHR079C, strain IRE1 (second series), hits give low values 1.02 | locus YHR079C, strain IRE1, hits give low values 0.964 | locus YHR094C, strain hxt1, hits give low values 1.01 | locus YHR129C, strain ARP1, hits give low values 1.02 | locus YHR142W, strain chs7, hits give low values 1.01 | locus YHR200W, strain rpn10, hits give low values 1.01 | locus YIL066C, strain RNR3, hits give low values 1.02 | locus YIL073C, strain SPO22, hits give low values 1.01 | locus YIL125W, strain kgd1, hits give low values 1 | locus YIR030C, strain dcg1, hits give low values 1.01 | locus YJL092W, strain hpr5, hits give low values 1 | locus YJL095W, strain BCK1 (second series), hits give low values 1 | locus YJL095W, strain BCK1, hits give low values 1.02 and 0.967 | locus YJL115W, strain asf1, hits give low values 0.993 | locus YJL129C, strain trk1, hits give low values 1.01 | locus YJL134W, strain LCB3, hits give low values 1.01 | locus YJL154C, strain vps35, hits give low values 1 | locus YJL164C, strain tpk1, hits give low values 1 | locus YJL166W, strain qcr8, hits give low values 1.01 | locus YJL168C, strain set2, hits give low values 1.01 | locus YJL187C, strain SWE1 (second series), hits give low values 1.04 | locus YJL187C, strain SWE1, hits give low values 1.02 | locus YJR043C, strain POL32, hits give low values 1.01 | locus YJR066W, strain TOR1, hits give low values 0.921
